Data on 40 molecules can be found in PubChem BioAssay (NCI).

Molecules are shown by their SMILES. “And” between values parts separate entries of the source, which are not always exact repeats. Equal values may be shown once. Compounds without any hit were thinned out: in the full panel of roughly 83,000, 20% have a hit.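 Single-concentration screen, 48 h exposure, 96-well plates. Endpoint: percent growth. Below 10 = active.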 Values without a mark were called inactive. The source made the active and inactive calls.

The test system of the experiment is HL-60(TB) leukemia. Nature of the experiment: NCI-60 one-dose screen, 48 h (100 = growth as untreated, 0 = no growth, -100 = all killed). The settings on record: 10 µM unless noted.

For the molecule `Oc1ccc(Cl)cc1-c1cc(-c2ccccc2Cl)[nH]n1`, the growth was 46.6%.
To `CCOC(=O)c1sc2ncnc(Nc3ccc(NC(=O)Nc4ccc(Cl)cc4)cc3)c2c1C` belongs 91.4%; to `CCOC(=O)c1c2ncccc2n2c(=O)n(-c3ccccc3C)nnc12`, 56.9%.
To `COC(=O)/C=C1/SC(=Nc2cccc(OC)c2)N(CCc2c[nH]c3ccc(O)cc23)C1=O` belongs 59.8%; to `CC[C@H](CC[C@@H](C)[C@H]1CC[C@H]2[C@@H]3CC=C4C[C@@H](O)CC[C@]4(C)[C@H]3CC[C@]12C)C(C)C`, 125% and 100%; to `CCNc1cc(-c2cccc(OC(F)(F)F)c2)nc2ccc(N3CCCC3)cc12`, -47.1% (active).
Take `COc1ccc(-c2c(N)noc2-c2cc(OC)c3c(c2)OCCO3)cc1`: the growth was -30.8% (active).
To `COC(=O)c1cc(=O)nc(N/N=C/c2ccccc2O)s1` belongs 87.3%; to `COc1ccc(-c2cn(-c3cc(OC)c(OC)c(OC)c3)c(=O)n2C(C)=O)cc1`, 32.2%; to `COc1nc2ccccc2s1`, 94.5%.
To `COc1ccc(C(=O)/C=C/c2c(C(F)(F)F)nc3ccccn23)cc1OC` belongs 2.72% (active); to `COc1cc(-c2nc(SCC(C)C)nc(Nc3cccc4ccccc34)c2C#N)cc(OC)c1OC`, 79.1%; to `OCc1cccnc1`, 117%.
The figure for `CCOC(=O)CSc1nnc(-c2cc3c([nH]c4ccccc43)c(-c3cccc(O)c3)n2)n1-c1ccc(C)cc1` is 45.3%.
Turning to `CC(=O)Nc1ccc(Sc2ccc(NC(C)=O)cc2)cc1`, the growth is 73.1%.
The figure for `O=C(CN1CCOCC1)Nc1nc(-c2cc3ccccc3oc2=O)cs1` is 102%; for `CC(C)(C)c1ccc(Cn2cc(CSc3nc4ccccc4s3)nn2)cc1` it is 93.7%; for `Oc1c(C(Nc2cccc3ccccc23)c2ccccc2)ccc2cccnc12` (stereo not given) it is -37.4% (active).
To `COc1ccc2nc3ccc(OC)cc3c(SCCCN)c2c1` belongs 50.2%; to `CN1C=CN(Cc2ccc(-c3ccccn3)nc2)[CH-]1.CN1C=CN(Cc2ccc(-c3ccccn3)nc2)[CH-]1.[Au+3]`, -9.42% (active).
To `COc1cc(-c2cc3ncccc3c3nc(N)c4cccnc4c23)cc(OC)c1OC` belongs 6.71% (active); to `O=C(c1ccncc1)c1c(Cc2ccccc2)ccc2ccccc12`, 88.1%; to `CC(O)(CC(=O)CC(=O)c1ccccc1)c1ccccc1` (stereo not given), 101% and 90.1%.
For the molecule `COc1cc2c(cc1OCCCCCn1c3ccccc3c3ccccc31)N=C[C@@H]1CCCN1C2=O`, the growth is -46.7% (active).
Take `O=C(Nc1ccccc1)Nc1cccc(Oc2nnc(Cl)c3ccccc23)c1`: the growth is 12.1%.
To `O=C1CC23OC4ON=C(Br)C4C2C(O)c2ccccc2N13` (stereo not given) belongs 102%; to `COc1ccc(-c2nocc2-c2cccs2)cc1`, 115%; to `COc1ccc(-c2noc(N)c2-c2cc(OC)c3c(c2)OCO3)cc1`, -29.4% (active).
The figure for `COc1ccc(C2C=C(c3ccc(Cl)c(Cl)c3)N=C3SC(C)=CN32)cc1OC` (stereo not given) is 63.3%; for `COc1ccc(Cn2cc3c(c2-c2ccccc2)CCc2cncnc2-3)cc1` it is 15.2%.
`COc1c(N)c2c(c([N+](=O)[O-])c1OC)C(=O)OC2`: the growth was 95.3%.
As for `O=C1c2cccnc2C(=O)c2c1c(C(=O)OCCN1CCCCC1)c1ccccn21`, the growth was -46.5% (active).
The figure for `O=C(O)c1ccc(OCc2ccccc2)cc1` is 103%.
The figure for `O=c1cc(-c2ccccc2)oc2c(O)c(O)ccc12` is 59.4%; for `COc1cc(-c2nn(-c3cccc(NC(=O)CN4CCOCC4)c3)cc2-c2cccnc2)ccc1Cl` it is 84%.
To `COc1ccc2[nH]c(O)c(C(=Nc3ccc(N(C)C(=O)CN4CCN(C)CC4)cc3)c3ccccc3)c2c1` belongs -14.9% (active).
As to `CCN(CC)c1ccc2c(cc1=O)[C@@H](NC(C)=O)CCc1cc(OC)c(OC)c(OC)c1-2`, the growth was -56.8% (active).
To `O=C(Nc1cccc(-n2cc(-c3ccncc3)c(-c3ccc(Cl)c(O)c3)n2)c1)Nc1ccc(Cl)c(Cl)c1` belongs -6.98% (active); to `CCc1ccc(C(=O)/C=C/C23c4ccccc4C(c4ccccc42)C2C(=O)NC(=O)C23)cc1` (stereo not given), -12.3% (active); to `O[C@@H]1Cc2ccc3ccccc3c2N[C@H](c2ccoc2)C1`, 105%.
